Screening data deposited in PubChem by National Center for Advancing Translational Sciences (NCATS).
Sampled rows, rich in hits. Any-hit rate of the full collection: about 0.52%.
Vif-APOBEC3F blk – blocks the Vif interaction with APOBEC3F; HeLa A3F-eYFP + Vif (tagged APOBEC3F with the HIV-1 protein that degrades it), YFP fluorescence increase; Potency, µM (series often up to 46.1 µM), for the others: at the highest dose activity, negative = active; 0.2% of 390,000 active; AID 602313; note: potency is the fitted concentration of half-maximal effect; % of control where 0% means no effect; nearly all actives have a fitted effect of over 65% in size
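HeLa cells stably expressing A3F-eYFP plus Vif, plated and incubated overnight at 37 deg C, then exposed to compounds overnight at 37 deg C. Blocked degradation read as raised yellow fluorescence (Ex 488/Em 500-530).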
Vif-APOBEC3G blk – blocks the Vif interaction with human APOBEC3G; Potency, µM (doses to about 46.1 µM), inactives show at the highest dose activity, negative = active, usual class: inhibitors; Q9HC16; HeLa A3G-eYFP + Vif (tagged APOBEC3G with the HIV-1 protein that degrades it), YFP fluorescence, overnight; AID 602310; 0.076% of 410,000 active; note: potency is the fitted concentration of half-maximal effect; % is set by controls: 0 for no effect and ±100 for the full control effect; nearly all actives have a fitted effect of over 60% in size
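HeLa cells stably expressing Vif and C-terminally eYFP-tagged A3G, seeded overnight at 37 deg C, then exposed to compound by pintool overnight at 37 deg C. Rise in yellow fluorescence (Ex 488/Em 500-530, Acumen) marks blocked Vif-driven A3G degradation.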
PINK1 expr mod – changes PINK1 expression | AID 624263 | Potency, µM (titrated, usually from 76.6 µM), without a hit: top-dose activation (PINK1 increase), usual class: activators | PINK1 immunofluorescence, high-content cytometry, 24 h | 0.2% of 410,000 active; active = well fitted activation curve with a large enough effect; inconclusive = small, poorly fitted or top-dose-only effect; cell line not stated here; note: potency is the fitted concentration of half-maximal effect; % of control where 0% means no effect; nearly all actives have a fitted effect of over 65% in size
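Measures PINK1 amount and localization on or inside mitochondria by immunofluorescence. Stable cells get compounds at 5 concentrations for 24 hours before fixation and staining; CCCP controls included.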
TRPML1 agonist – agonists of human TRPML1 channel; Q9GZU1; TRPML1-expressing cells, Ca2+ dye fluorescence, FDSS; activation, % (concentration not given with the values); 0.12% of 410,000 active; in the data active = activation above about 50%; inconclusive = mostly about 30% to 49%; note: 0% is about no effect
Target sequence (Q9GZU1 whole entry, looked up): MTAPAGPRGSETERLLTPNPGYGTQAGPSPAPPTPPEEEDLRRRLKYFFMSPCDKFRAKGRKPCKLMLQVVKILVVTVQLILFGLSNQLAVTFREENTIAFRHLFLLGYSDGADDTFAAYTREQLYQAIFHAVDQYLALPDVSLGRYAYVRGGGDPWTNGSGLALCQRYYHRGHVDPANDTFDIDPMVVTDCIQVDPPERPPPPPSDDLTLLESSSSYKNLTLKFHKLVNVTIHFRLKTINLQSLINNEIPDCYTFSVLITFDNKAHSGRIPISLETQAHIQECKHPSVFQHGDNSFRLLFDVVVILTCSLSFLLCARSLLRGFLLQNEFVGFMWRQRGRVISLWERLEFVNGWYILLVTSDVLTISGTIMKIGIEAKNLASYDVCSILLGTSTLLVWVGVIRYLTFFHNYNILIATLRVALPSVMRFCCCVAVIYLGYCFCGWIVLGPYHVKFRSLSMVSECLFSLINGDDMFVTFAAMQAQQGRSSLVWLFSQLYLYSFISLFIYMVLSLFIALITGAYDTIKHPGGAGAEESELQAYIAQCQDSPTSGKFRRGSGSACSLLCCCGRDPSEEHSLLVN
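TRPML1-DL cells, Tet-induced overnight (~16 h, 37 degrees C), loaded 45-90 min at room temperature with Ca8 no-wash calcium dye plus quencher. FDSS fluorescence: 10 s baseline, compound pin-transfer, 110 s agonist read, then EC80 54-4 (4uM final) and 110 s antagonist read.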
TRPML1 blocker – blocks the human TRPML1 channel. TRPML1-inducible cells, Ca2+ dye fluorescence, FDSS; active compounds read low; inhibition of EC80 agonist-evoked calcium signal. 0.02% of 390,000 active. activity change, negative = inhibition, % (test concentration not listed). AID 624415; in the data active = activity change below about -50%; inconclusive = between about -30% and that limit;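 note: stimulus is agonist 54-4 at its EC80 concentration; % is set by controls: 0 for no effect and ±100 for the full control effect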
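TRPML1-DL cells, Tet-induced overnight (~16 h, 37 °C) at 1,500 cells/well, were loaded with Ca8 no-wash dye plus quencher for 45-90 min at room temperature. Compounds were pinned during FDSS kinetic reading; agonist 54-4 at EC80 (4 uM final) then added.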
The depositor's hits bear a star; i = inactive; u = inconclusive; x = no result shown; [ ] = another dose, or the depositor's remark. Unless noted, calls come from the whole dose curve; as a rule, active = well fitted curve in the direction sought with a large enough effect; inconclusive = small, poorly fitted or top-dose-only effect, or another doubt; inactive = no such curve, though single readings can be large; an effect the other way counts as inactive or inconclusive.

SMILES	Vif-APOBEC3F blk	Vif-APOBEC3G blk	PINK1 expr mod	TRPML1 agonist	TRPML1 blocker
Cc1ccc2nccnc2c1	x	-15%	x	0	x
Cc1cc(C(F)(F)F)c(C#N)c(SCC(=O)Nc2nc3ccccc3s2)n1	22µM*	u	u	u	-15
Cc1ccc2nc3sc(C(=O)Nc4c(C)[nH]c(=O)[nH]c4=O)c(N)c3cc2c1	u	u	u	0	31
COc1ccc(N=Cc2c(O)n(-c3cccc(C)n3)c(=O)c3ccccc23)c(OC)c1	10µM*	u	45µM*	3	-14
c1ccc(C(NCCNC(c2ccccc2)c2ccccc2)c2ccccc2)cc1	u	5%	40µM*	1	-4
COc1cc(C=C2C(=O)c3ccccc3C2=O)ccc1O	1%	0%	2%	0	-16
CN1CC=C2C(C#N)=C(N)C(C#N)(C#N)[C@H](c3cccs3)[C@H]2C1	u	-11%	u	0	-5
CCc1ccc(/C=C/c2c[nH]c3ccccc23)[n+](CC)c1	u	u	32µM*	1	-7
CN(C)CCC(=O)N1C/C(=C/c2ccccc2)C(=O)/C(=C\c2ccccc2)C1	0%	u	-6%	2	7
Cc1ccc(NC(=S)NC(NC(=O)c2ccccc2)C(Cl)(Cl)Cl)c(C)c1 (centres undefined)	12%	-4%	40µM*	2	17
C=CCN1C(=O)c2cccc3c(N4CCCCC4)ccc(c23)C1=O	7.1µM*	u	21%	55*	2
CN(C)Cc1cc(C(C)(C)c2ccccc2)ccc1O	16%	1%	10%	0	1
O=C(Nc1ccc(Cl)cc1)Nc1nnc(CSCc2ccccc2Cl)s1	0%	-2%	40µM*	0	-10
COCCNC(=O)C1(C)CCCN(Cc2noc(-c3ccccc3OC)n2)C1 (centres undefined)	x	0%	1%	-1	x
CCOC(=O)C1=C(COC(=O)c2ccco2)NC(=O)NC1CC (centres undefined)	-19%	5%	2%	-1	-2
O=C(NCCc1cccs1)c1ccc(Cl)c(Cl)c1	2.5µM*	-6%	2%	3	5
COC(=O)c1cccc(S(=O)(=O)N(Cc2ccco2)Cc2cc3cc(OC)c(OC)cc3[nH]c2=O)c1	-3%	2%	2%[38.3 µM]	1	-1
CC(/C=C/c1ccc(N(C)C)cc1)=N\N=C(/N)SC1CC(=O)N(c2ccc(C(=O)O)cc2)C1=O (centres undefined)	25µM*	-15%	u	1	-10
Cc1cc(SCC(=O)NCC2CCCO2)nc2ccccc12 (centres undefined)	u	u	-1%	4	20
CN(C)c1ccc(C(=C2C=CC(=[N+](C)C)C=C2)c2ccc(N(C)C)cc2)cc1	x	7%	u	-1	x
Cc1c(C(=O)OCC(O)=C(C#N)c2nc3ccccc3[nH]2)oc2ccc(Br)cc12	u	-2%	u	0	-12
COCCn1c(SCC(=O)c2c[nH]c3ccccc23)nnc1-c1ccncc1	-6%	0%	1%	0	-10
Cc1cccc(/N=C/c2sc3ccccc3c2O)n1	u	-7%	45µM*	9	-3
CN(C)c1ccc(CNC(=O)c2cccn2-c2nnc(N3CCCCC3)s2)cc1	1%	0%	0%	-1	1
CCCCNc1c(-c2ccc(OC)c(SC(C)CC)c2)nc2cc(C)ccn12 (centres undefined)	0%	1%	15%	1	72
SMILES	Vif-APOBEC3F blk	Vif-APOBEC3G blk	PINK1 expr mod	TRPML1 agonist	TRPML1 blocker
COc1ccc(C(=O)C(C)[n+]2ccc(C)c3ccccc32)cc1[N+](=O)[O-] (centres undefined)	u	5.6µM*	-1%	u	-21
O=C(Cc1ccc(Cl)cc1)Nc1ncc([N+](=O)[O-])s1	-4%	-2%	u	0	-4
C[C@H]1CN([C@@H](C)CO)C(=O)CCCn2nncc2CO[C@@H]1CN(C)S(=O)(=O)c1ccc(-c2ccccc2)cc1	0%	1%	-1%	0	7
CCOC(=O)/C(C)=N/Nc1nc(-c2ccc(NC(C)=O)cc2)cs1	2%	-6%	5%	0	17
CN1CC=C2C(C#N)=C(N)C(C#N)(C#N)C(c3ccsc3)C2C1 (centres undefined)	-10%	-9%	10µM*	6	24
C[N+](C)(C)CCC(=O)N1C/C(=C/c2ccccc2)C(=O)/C(=C\c2ccccc2)C1	u	7.9µM*	-5%	0	-20
CC(NC(=S)Nc1ccc(S(=O)(=O)N2CCOCC2)cc1)C1CC2CCC1C2 (centres undefined)	10%	0%	40µM*	0	-10
CCOc1ccccc1-n1c(=S)sc2c(=O)n(-c3ccc(C)cc3)c(=S)[nH]c21	1%	3%	-1%	66*	u
Cc1ccc2nc(CO)[nH]c2c1	x	0%	0%	0	x
CCC1(C)Cc2c(sc3nnn(CC(=O)Nc4cccc5ccccc45)c(=O)c23)CO1 (centres undefined)	-2%	-11%	u	0	31
COc1ccc(-c2ccc3c(N)c(C(=O)Nc4ccc(C(F)(F)F)cc4)sc3n2)cc1OC	-2%	-29%	13%	0	-13
CCOC(=O)/C(=C\C=C1/Sc2ccccc2N1CC)C(C)=O	20%	u	8%	89*	-7
CCn1cc(C(=O)O)c(=O)c2cc(F)c(N3CCN(C(=S)NC(=O)c4ccc(F)cc4)CC3)cc21	-3%	1%	-2%	-1	-14
Cc1nc(NC(=O)COC(=O)c2cccs2)c(Cl)cc1Cl	2%	0%	5%	0	-18
CN(C)c1ccc(C=C2C(=O)c3ccccc3C2=O)cc1	x	0%	0%	51*	x
CC1CCN(c2nc(-c3cccnc3)nc3scc(-c4ccccc4)c23)CC1	2%	0%	2%	-1	-13
C[C@@H]1O[C@@H](O[C@@H]2C(=O)c3c(O)cc(O)cc3O[C@H]2c2ccc(O)c(O)c2)[C@H](O)[C@H](O)[C@H]1O	0%	11µM*	1%	0	19
Cn1c(=O)c(Nc2ccc(Cl)cc2)c2c3c(cccc31)C(=O)c1ccccc1-2	5µM*	u	18%	u	-13
CCC(/C=C1\Sc2ccc(OC)cc2N1CCO)=C\c1sc2ccc(OC)cc2[n+]1CCO	4%	0%	14µM*	1	1
CN1CCN(c2ccc(S(=O)(=O)N3CCOCC3)cc2NC(=O)COc2ccc(C#N)cc2)CC1	3%	3%	1%	2	u
Cc1[nH]c2ccccc2c1/C=C/c1c[nH]c2ccccc12	x	0%	1%	0	x
O=C(N/N=C/c1cc([N+](=O)[O-])ccc1O)c1c[nH]c2ccccc12	2%	0%	35µM*	x	x
O=S(=O)(Nc1ncccn1)c1ccc(NC(=S)NCc2cccnc2)cc1	15%	0%	-2%	2	18
CNNCc1ccc(C(=O)NC(C)C)cc1	0%	0%	2%	1	-7
N#CC(c1ccccc1)c1ccc2c(C(F)(F)F)cc(C(F)(F)F)nc2n1 (centres undefined)	-2%	9%	u	2	10
